# Source: PubChem BioAssay (EPA / NIEHS)
# Active and inactive are the calls of the source. How the source made its calls: active means hit-call score of the fitted dose curve at least 0.9, where 1 is the maximum; inactive means score below 0.9.
# Assay: APR_HepG2_CellCycleArrest_1hr: Apredica 1-hour HepG2 Assay for Cell Cycle Arrest (AID 2282666)
# Conditions: high-content imaging, actives raise or lower the signal
# Protocol: APR_HepG2_1hr is a cell-based, multiplexed-readout assay that uses HepG2, a human liver cell line, with measurements taken at 1 hour after chemical dosing in a 384-well plate.APR_HepG2_CellCycleArrest_1hr is one of 10 assay component(s) measured or calculated from the APR_HepG2_1hr assay. It is designed to make measurements of cell phenotype, a form of morphology reporter, as detected with fluorescence intensity signals by HCS Fluorescent Imaging technology.Data from the assay component APR_HepG2_CellCycleArrest_1hr was analyzed into 1 assay endpoint. This assay endpoint, APR_HepG2_CellCycleArrest_1hr, was analyzed with bidirectional fitting relative to DMSO as the negative control and baseline of activity. Using a type of morphology reporter, measures of all nuclear dna for gain or loss-of-signal activity can be used to understand the signaling at the pathway-level as they relate to the gene . Furthermore, this assay endpoint can be referred to as a primary readout, because this assay has produced multiple assay endpoints where this one serves a signaling function. To generalize the intended target to other relatable targets, this assay endpoint is annotated to the cell cycle intended target family, where the subfamily is arrest.
# Cells were treated with dimethyl sulfoxide (DMSO) as a solvent control at a final concentration of 0.5% v/v or with compounds in DMSO with a resulting final DMSO concentration of 0.5% v/v. Compound treatment was done at concentrations of 0.39, 0.78, 1.56, 3.12, 6.24, 12.5, 25, 50, 100, and 200 uM in duplicate on each plate. Cells were treated with compounds for 1, 24, or 72 hr. Carbonyl […] m-chloro-phenylhydrazone (CCCP) and taxol were used as positive controls for mitochondrial function and cytoskeletal stability, respectively; DMSO served as the negative control for this experiment. Cells were fixed by the direct addition of 50 uL formaldehyde in Hank's Balanced Salt Solution (HBSS) to a final concentration of 3.7%. After incubation in the fixation medium for 30 min at room temperature (293-298 K), cells were rinsed twice with HBSS and treated with cell permeabilization buffer (16 uL of 0.5% Triton X-100) for 10 min at room temperature (293-298 K) before labeling. For mitochondrial membrane potential and mitochondrial measurements, pre-fixed cells were incubated with 50 uL of MitoTracker Red CMXRos (Invitrogen) at a concentration of 250 nM for 30 min before fixation. In the remaining cases, post-fixed cells were labeled by incubation with a multiplexed mixture of primary antibodies in HBSS for 60 min at room temperature (293-298 K) to detect immunoreactivity of c-Jun (1:500), phospho-histone H3 (1:100), phospho-histone H2A.x (1:200), p53 (1:400), alpha-tubulin (1:200) and Hoechst 33342 (2 ug/mL). Cells were labeled for multiplexed imaging on two separate plates: a) Hoechst 33342, MitoTracker Red, phospho-histone H3, and alpha-tubulin, and b) Hoechst 33342, phospho-histone H2A.x, and c-Jun. A final rinse with HBSS (50 uL) was performed before analysis. The primary and secondary antibodies for the proteins were phospho-histone H3 (rabbit anti-phospho-histone H3 and FITC-donkey anti-rabbit IgG), phospho-histone H2A.x (mouse anti-phospho-histone H2A.x and FITC-donkey anti-mouse IgG), c-Jun (rabbit anti-phospho-c-Jun and Cy3-donkey anti-rabbit IgG), p53 (sheep anti-p53 and Cy5-donkey anti-sheep IgG), alpha-tubulin (mouse anti-alpha-tubulin and Cy5-donkey anti-mouse IgG). These antibodies are available as the CellCiphr HepG2 assay kit (Millipore).Digital images of each well were captured using a Cellomics ArrayScan VTI (Thermo Scientific Cellomics) (0.8 NA objective, 0.63x optical coupler, and XF-93 filter set) at 20x magnification. The images were acquired using the autofocus feature of the ArrayScan instrument, which entails the following steps. First, the camera focuses on channel 1 (Hoechst 33342), where nuclei are identified. Second, a Z offset of 1 um is used for capturing mitochondria (MitoTracker Red). […]
Structure (SMILES),outcome,AC50
N#CN,inactive,–
C#CCN1C(=O)COc2cc(F)c(N3C(=O)C4=C(CCCC4)C3=O)cc21,inactive,–
Clc1ccccc1-c1nnc(-c2ccccc2Cl)nn1,inactive,–
ClC1C(Cl)C(Cl)C(Cl)C(Cl)C1Cl (stereo not given),inactive,–
CCC(C)Nc1c([N+](=O)[O-])cc(C(C)(C)C)cc1[N+](=O)[O-] (stereo not given),inactive,–
O=S1OCC2C(CO1)C1(Cl)C(Cl)=C(Cl)C2(Cl)C1(Cl)Cl (stereo not given),inactive,–
COP(=S)(OC)Oc1ccc([N+](=O)[O-])cc1,inactive,–
N#Cc1c(Cl)c(Cl)c(Cl)c(C#N)c1Cl,inactive,–
Cc1cc(C)nc(NC(=O)NS(=O)(=O)c2ccccc2C(=O)OC2COC2)n1,inactive,–
Oc1ccc(Cl)cc1Cc1ccccc1,–,114 µM (active)
CC[C@H](C)[C@H]1O[C@]2(C=C[C@@H]1C)C[C@@H]1C[C@@H](C/C=C(\C)[C@@H](O[C@H]3C[C@H](OC)[C@@H](O[C@H]4C[C@H](OC)[C@@H](O)[C@H](C)O4)[C@H](C)O3)[C@@H](C)/C=C/C=C3\CO[C@@H]4[C@H](O)C(C)=C[C@@H](C(=O)O1)[C@]34O)O2 (tested in a mixture with another compound),inactive,–
CCCN(CCOc1c(Cl)cc(Cl)cc1Cl)C(=O)n1ccnc1,inactive,–
C[C@H]1[C@H](c2ccc(Cl)cc2)SC(=O)N1C(=O)NC1CCCCC1,inactive,–
O=C(NC(=O)c1c(F)cccc1F)Nc1ccc(OC(F)(F)C(F)OC(F)(F)F)c(Cl)c1 (stereo not given),inactive,–
CC(C)N(C(=O)COc1nnc(C(F)(F)F)s1)c1ccc(F)cc1,inactive,–
CCC(C)(NC(=O)c1cc(Cl)c(C)c(Cl)c1)C(=O)CCl (stereo not given),inactive,–
CCc1ccc(C(=O)NN(C(=O)c2cc(C)cc(C)c2)C(C)(C)C)cc1,inactive,–
[2H]C1([2H])[n+]2ccccc2-c2cccc[n+]2C1([2H])[2H],inactive,–
CC(C)(C)C(O)C(Oc1ccc(Cl)cc1)n1cncn1 (stereo not given),inactive,–
CCOC1Oc2ccc(OS(C)(=O)=O)cc2C1(C)C (stereo not given),inactive,–

Structure (SMILES),outcome,AC50
O=C(Nc1ccccc1)Nc1cnns1,inactive,–
CCC(C)(C)C(=O)OC1=C(c2ccc(Cl)cc2Cl)C(=O)OC12CCCCC2,inactive,–
O=C(O)C(F)(F)C(F)(F)C(F)(F)C(F)(F)C(F)(F)C(F)(F)C(F)(F)F,inactive,–
CC(C)(C)C(O)/C(=C\c1ccc(Cl)cc1Cl)n1cncn1 (stereo not given),inactive,–
COP(=S)(OC)Oc1ccc(SC)c(C)c1,inactive,–
CCCN(CCC)c1c([N+](=O)[O-])cc(C(F)(F)F)cc1[N+](=O)[O-],inactive,–
O=C(O)CCCOc1ccc(Cl)cc1Cl,inactive,–
CCS(=O)(=O)c1cccnc1S(=O)(=O)NC(=O)Nc1nc(OC)cc(OC)n1,inactive,–
COC(=O)c1ccccc1S(=O)(=O)NC(=O)Nc1nc(C)nc(OC)n1,inactive,–
Cc1[nH]c(=O)n(C(C)(C)C)c(=O)c1Cl,inactive,–
CNC(=O)Oc1ccccc1OC(C)C,inactive,–
CCOc1nc(NC)nc(NC(=O)NS(=O)(=O)c2ccccc2C(=O)OC)n1,inactive,–
CN1CSC(=S)N(C)C1,inactive,–
CC(C)OC(=O)Nc1cccc(Cl)c1,inactive,–
COP(=O)(OC)OC=C(Cl)Cl,inactive,–
O=S(=O)(O)C(F)(F)C(F)(F)C(F)(F)C(F)(F)C(F)(F)C(F)(F)C(F)(F)C(F)(F)F,inactive,–
CNC(=O)Oc1cccc(N=CN(C)C)c1,inactive,–
O=[N+]([O-])/N=C1\NCCN1Cc1ccc(Cl)nc1,inactive,–
CC1(c2ccc(Oc3ccccc3)cc2)OC(=O)N(Nc2ccccc2)C1=O (stereo not given),inactive,–
O=C1c2ccccc2C(=O)N1SC(Cl)(Cl)Cl,inactive,–
